Molecules are shown by their SMILES. About 18,000 (4.4%) of roughly 410,000 compounds were called active. Another 7% or so got no clear call; they are omitted. Only a selection was taken, and actives are over-represented in it overall. A number with no mark means an inactive call. Rule as the data show it: active = activity change below about -60%; inconclusive = no clear call, values can overlap the other calls; inactive = above about -39%.
% is scaled to controls: 0 for no effect and ±100 for the full control effect.

The nature of the assay: qHTS Assay for inhibitors of the human cytomegalovirus (HCMV). To be noted: HFF cells, HCMV-luciferase reporter, 72 h; at 57.5 µM; hits give low values. In short, it runs like this: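 Cell-based, HFFs, 1000 cells/well, 16 h 37C; cpds in DMSO + HCMV-luc, MOI 1 PFU/cell; 72 h 37C; OneGlo luminescence after 5 min RT; norm. to buffer vs Salinomycin 10uM.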
A general note: In qHTS, concentration-response curves come from the screen itself.
In the case of `CCOc1ccc(N(CC(=O)NCCc2ccc(OC)cc2)S(C)(=O)=O)cc1`, the activity change, negative = inhibition is -24%.

Take `CN(C)S(=O)(=O)c1cc(C(=O)N2CCC(C(=O)O)(c3ccccc3)CC2)ccc1Cl`: the activity change, negative = inhibition is 14.8%.

Take `O=C(c1ccco1)N(Cc1nc2ccccc2c(=O)[nH]1)C1CCCC1`: the activity change, negative = inhibition was -0.921%.

Consider `CCOc1ccccc1CNCc1c(C(=O)O)c(C)n(Cc2ccc(C)cc2)c1C`, for which the activity change, negative = inhibition was 2.89%.

As for `CCOc1cc(C(=O)Nc2nnc3n2CCS3)cc(OCC)c1OCC`, the activity change, negative = inhibition is -4.78%.

Turning to `CCCCCNC(=O)c1cccnc1SCC(=O)Nc1ccccc1OC`, the activity change, negative = inhibition is -9.93%.

For `COc1ccc(-c2cn3nc(N4CCCC(C(=O)NCCCOC(C)C)C4)sc3n2)cc1` (centres undefined), the activity change, negative = inhibition was 0%.

Regarding `O=C1NC(=Nc2ccc(Cl)cc2)SC1Cc1cccc(Cl)c1Cl` (centres undefined), the activity change, negative = inhibition was -64.5% (active).

Take `Cc1cccc(N2CCN(C(=O)c3cccc(S(=O)(=O)N4CCc5ccccc5C4)c3)CC2C)c1` (centres undefined): the activity change, negative = inhibition was -62.2% (active).

`CCOC(=O)c1ccc(N2C(=O)c3[nH]nc(-c4ccccc4)c3C2c2ccc(C(C)C)cc2)cc1` (centres undefined): the activity change, negative = inhibition was -27.7%.

Turning to `O=C(CSc1nnc(Cn2cnc3ccccc32)o1)c1ccccc1`, the activity change, negative = inhibition was -35.1%.

Take `CCC(=O)Nc1c(C(=O)N2CCN(c3ccc(F)cc3)CC2)oc2ccccc12`: the activity change, negative = inhibition is -20.1%.

`Cc1cc(C)nc(-n2nc(C)cc2NC(=O)c2ccc(F)cc2F)n1`: the activity change, negative = inhibition is -89.4% (active).

On to `COc1ccc(C)cc1-n1nnnc1SCC(=O)c1cc(C)n(Cc2ccco2)c1C`, for which the activity change, negative = inhibition was 39.6%.

As for `Cc1cccc(NC(=O)CSc2nc(-c3ccco3)cc(C(F)(F)F)n2)c1C`, the activity change, negative = inhibition was 1.83%.

On to `Cc1ccc(C)c(NC(=O)c2ccc(OC(=O)c3ccco3)cc2)c1`, for which the activity change, negative = inhibition was 71.3%.

With `COc1ccccc1N(C)S(=O)(=O)c1ccc(C(=O)NC2CCCCCC2)cc1`, the activity change, negative = inhibition was -30.1%.

Take `Cc1ccc(O)c(NC(=O)CCS(=O)(=O)c2nc(-c3ccc4c(c3)OCO4)cc(C(F)(F)F)n2)c1`: the activity change, negative = inhibition was 14.6%.

As for `Nc1cc(N)nc(SCC(=O)Nc2cccc(S(=O)(=O)N3CCCCC3)c2)n1`, the activity change, negative = inhibition was -9.15%.

Regarding `CC(=O)c1ccc(N2CCN(C(=O)c3ccc4nc[nH]c4c3)CC2)cc1`, the activity change, negative = inhibition was -12%.

Turning to `COc1ccc(Nc2cc(Sc3ccc(OC)cc3)ncn2)cc1`, the activity change, negative = inhibition was -88.8% (active).

Consider `Cc1ccc(Cn2c(CCCNC(=O)C3CCCCC3)nc3ccccc32)cc1`, for which the activity change, negative = inhibition is -11.7%.

Regarding `Cc1ccc(O)c(NC(=O)c2cc(-c3ccc(F)cc3)no2)c1`, the activity change, negative = inhibition is -17.5%.

`CCOC(=O)c1c(NC(C)=O)c2c3c(sc2n1Cc1c(C)cc(C)cc1C)CCCC3`: the activity change, negative = inhibition is -73.8% (active).

As to `COc1ccc(OCCn2cc(C(=O)C3CCCCC3)c3ccccc32)cc1`, the activity change, negative = inhibition was -16.3%.

For `CCN(CC)CCCNC(=O)c1ccc2c(=O)n(Cc3ccc4c(c3)OCO4)c(=S)[nH]c2c1`, the activity change, negative = inhibition was 69.4%.

As for `O=S(=O)([N-]c1nc2ccccc2nc1-[n+]1ccc(Cc2ccccc2)cc1)c1ccc(Br)s1`, the activity change, negative = inhibition was -110% (active).

For the molecule `O=C1CCN(CCCc2ccccc2)CCN1CCO`, the activity change, negative = inhibition was -6.21%.

On to `CCCCCOc1ccc(CSC2=NCCN2)cc1[N+](=O)[O-]`, for which the activity change, negative = inhibition was 9.19%.

In the case of `N/C(=N\OC(=O)N1c2ccccc2Sc2ccccc21)c1ccc(Br)cc1`, the activity change, negative = inhibition is -63.7% (active).

Consider `Cn1c(=O)c2c(nc(NCc3ccccc3)n2CC(N)=O)n(C)c1=O`, for which the activity change, negative = inhibition was -13.4%.

Regarding `CCN(C(=O)CN1CCN(Cc2ccccc2)CC1)c1c(N)n(Cc2ccccc2)c(=O)[nH]c1=O`, the activity change, negative = inhibition was 3.73%.

`Cc1cc(Cl)ccc1NC(=O)Cc1ccc(NC(=O)N2CCCCc3ccccc32)cc1`: the activity change, negative = inhibition is 25.1%.

Consider `CC1(C(=O)NS(=O)(=O)c2cccs2)CCN1C(=O)Cc1ccc(-c2ccccc2)cc1` (centres undefined), for which the activity change, negative = inhibition was -1.93%.

Turning to `CCOc1ccc(NC(=O)Cn2c(C)ccc(C#N)c2=O)cc1`, the activity change, negative = inhibition is -3.22%.

For the molecule `COc1ccc(CCNCc2c(C(=O)O)c(C)n(Cc3cccc(C)c3)c2C)cc1OC`, the activity change, negative = inhibition is -1.54%.

`Cc1nn(-c2ccccc2)c(-n2cccc2)c1C(=O)O`: the activity change, negative = inhibition is -33.7%.

Turning to `COc1ccc(-c2cc(NC=O)c3ncc(-c4cccc(C(=O)N(C)C)c4)n3c2)c(OC)c1`, the activity change, negative = inhibition was 40.1%.

With `CC1CCN(C(=O)Cn2c(=O)n(-c3ccc(Cl)cc3)c(=O)c3c4c(sc32)CCC4)CC1`, the activity change, negative = inhibition was 3.05%.

Consider `Cc1cc(C)n(-c2nnc(N3CCN(c4ccccc4)CC3)nn2)n1`, for which the activity change, negative = inhibition was -11.6%.

For `COc1ccccc1C(=O)COC(=O)COc1ccc(C#N)cc1`, the activity change, negative = inhibition was -31.6%.

With `CC(C)Nc1nc(NCCOc2ccccc2Cl)c2sccc2n1`, the activity change, negative = inhibition is -35.9%.

`Cn1c(-c2ccccc2)c[n+]2c1CCCCC2`: the activity change, negative = inhibition is -28.9%.

`Cn1cccc1Cc1nnc(SCC(=O)NCc2ccc3c(c2)OCO3)n1CCc1ccccc1`: the activity change, negative = inhibition is -7.07%.

Turning to `COc1ccc(NS(=O)(=O)c2cc3c4c(c2)CC(=O)N4CCC3)cc1Cl`, the activity change, negative = inhibition is -18.7%.

`CCc1ccccc1NC(=O)N1CCN(C(=O)c2nsc3ccccc23)CC1`: the activity change, negative = inhibition is 0% (active).

On to `COc1ccc(NC(=O)C2Cc3c(-c4ccc(Cl)cc4)ccnc3O2)cc1` (centres undefined), for which the activity change, negative = inhibition is -3.46%.

For `CS/C(=C\[N+](=O)[O-])Nc1ccc(C)cc1`, the activity change, negative = inhibition was -61.4% (active).

On to `COc1ccc(CCNC(=O)c2cc3cccc4c3n2CC(C)S4)c(OC)c1OC` (centres undefined), for which the activity change, negative = inhibition is 0%.

In the case of `CN(CC(=O)Nc1ccccc1C(F)(F)F)C(=O)Cc1ccccc1F`, the activity change, negative = inhibition was -12.2%.

In the case of `COc1ccc(/C=C(\C#N)C(=O)OCC(=O)N(C)C2CCS(=O)(=O)C2)cc1` (centres undefined), the activity change, negative = inhibition is -87.3% (active).

In the case of `O=C(c1n[nH]c2c1CCC2)N1CCCC(Nc2cccc(F)c2)C1` (centres undefined), the activity change, negative = inhibition is 9.79%.

Consider `Brc1ccc(Nc2c3c(nc4ncnn24)CCC3)cc1`, for which the activity change, negative = inhibition was -30.4%.

In the case of `COc1cccc(C(=O)N2CCCC(CCC(=O)NCc3ccc(F)c(F)c3)C2)c1` (centres undefined), the activity change, negative = inhibition is 34.9%.

With `Cc1nc2sc3c(c2c(=O)n1NC(=O)CCl)CCCC3`, the activity change, negative = inhibition is -63.7% (active).

Take `CCOc1ccccc1NC(=O)Cn1c2ncccc2c(=O)n1-c1ccc(C)c(C)c1`: the activity change, negative = inhibition is -10.1%.

Consider `CCOC(=O)c1ccc(NC(=O)CCS(=O)(=O)c2ccc3c(c2)oc(=O)n3C)cc1`, for which the activity change, negative = inhibition was 0.775%.

Take `CN(CCc1cnn(C)c1)Cc1cn(C)nc1-c1ccccc1F`: the activity change, negative = inhibition is 5.69%.

Take `CCOCCc1nn2c(=O)cc(COC(=O)CNC(=O)c3ccc(C(C)(C)C)cc3)nc2s1`: the activity change, negative = inhibition was -3.83%.

As to `CC(C)CCC(C)NC(=O)c1ccc2nccnc2c1` (centres undefined), the activity change, negative = inhibition was 43%.

Take `COc1ccc(S(=O)(=O)N2CCc3ccccc32)cc1C(=O)Nc1cc(S(C)(=O)=O)ccc1Cl`: the activity change, negative = inhibition was -62.7% (active).

As to `CCOc1ccc2oc(C(=O)N(CC)CC(=O)Nc3ccc(NC(C)=O)cc3)c(C)c2c1`, the activity change, negative = inhibition was -18.7%.

In the case of `COc1ccccc1NC(=O)Cn1cnc2ccc(S(=O)(=O)N3CCC(C)CC3)cc2c1=O`, the activity change, negative = inhibition was -5.25%.

For the molecule `CCCC12CN3CC(C)(CN(C1)C3c1ccccc1Cl)C2=O` (centres undefined), the activity change, negative = inhibition is 1.49%.

Consider `COc1ccc(NC(=O)COCc2cc(-c3ccco3)on2)cc1`, for which the activity change, negative = inhibition was 10.4%.

Turning to `CC1(C)CC(N2CCN(C(c3ccccc3)c3ccccc3)CC2)=CC(=[N+]2CCCCC2)C1`, the activity change, negative = inhibition is -98.5% (active).

Consider `CCNC(=O)c1cnn(-c2ccccc2)c1-c1ccccc1`, for which the activity change, negative = inhibition was -99.9% (active).

`CCC(=O)N1CCc2cc(Br)cc(S(=O)(=O)CCC(=O)NCCc3ccc(OC)c(OC)c3)c21`: the activity change, negative = inhibition was 7.78%.

`C/C(=N\Nc1nc(N2CCOCC2)nc(N2CCOCC2)n1)c1ccc([N+](=O)[O-])cc1`: the activity change, negative = inhibition was -66% (active).

As for `Cc1cc(C)c(SCCc2ccncc2)c(C)c1`, the activity change, negative = inhibition was -63.8% (active).

With `COCCNC(=O)c1ccc2c(c1)ncn2-c1ccc(C)c(Cl)c1`, the activity change, negative = inhibition was 52.5%.

For `Cc1ncoc1C(=O)N1CCCC(C(=O)c2ccc3c4c(cccc24)CC3)C1` (centres undefined), the activity change, negative = inhibition was -68.2% (active).

In the case of `Cc1cc(=O)n2[nH]c(-c3sccc3-n3c(C)ccc3C)cc2n1`, the activity change, negative = inhibition is -64.1% (active).

On to `CN1CCC2(CC1)NC(=O)NC2=O`, for which the activity change, negative = inhibition was 7.02%.

With `COc1ccc(CNC(=O)C2=Cc3cccc(OC)c3OC2)cc1OC`, the activity change, negative = inhibition is -2.4%.

In the case of `C/C(N)=C(/C#N)C(=O)COC(=O)C1=NN(c2ccccc2)C(=O)CC1`, the activity change, negative = inhibition is 36.4%.

Turning to `CCCS(=O)(=O)N1CCC(n2c(C(F)(F)F)nc3cccnc32)CC1`, the activity change, negative = inhibition is -21.7%.

In the case of `CCCC1=Nc2cc(C(=O)NCc3ccco3)ccc2Sc2ccccc21`, the activity change, negative = inhibition was -69.1% (active).

As to `CCc1nnc(NC(=O)CSc2nnc(COc3ccc(C#N)cc3)n2-c2ccccc2)s1`, the activity change, negative = inhibition was 42.5%.

As for `O=C(/C=C/c1ccccc1)Oc1coc(CSc2ncccn2)cc1=O`, the activity change, negative = inhibition was 9.32%.

With `CCN(CCCNC(=O)Cn1ncc2c3ccccc3n(C)c2c1=O)Cc1ccccc1`, the activity change, negative = inhibition was -7.87%.

As to `CC1(C)N=C(SCc2ccccc2Cl)c2ccccc2N1`, the activity change, negative = inhibition was 5.15%.

On to `CC1CCCN(c2nc3c(S(=O)(=O)c4ccc(C(C)C)cc4)nnn3c3ccsc23)C1` (centres undefined), for which the activity change, negative = inhibition was 20%.

As for `CC1=NNC(=O)C1CC(=O)N/N=C/c1ccncc1` (centres undefined), the activity change, negative = inhibition is 42.5%.

For the molecule `COc1ccc(NC(=O)c2cnc(Nc3ccc(C)c(Cl)c3)c3ccccc23)cc1OC`, the activity change, negative = inhibition was -10.9%.

Take `CCOc1cc(CNC(=O)c2sc3ncnc(N(C)C4CCCCC4)c3c2C)ccc1OC`: the activity change, negative = inhibition was -22.8%.

Regarding `COc1ccc(N(CC(=O)NCCc2ccc(Cl)cc2)S(=O)(=O)c2c(C)nn(C)c2C)cc1`, the activity change, negative = inhibition is -14.4%.

In the case of `CN1CCN(C(=O)CCc2ncc(C(F)(F)F)cc2Cl)CC1`, the activity change, negative = inhibition is -28.5%.

`Cc1ccccc1NC(=O)COC(=O)c1cc(C)n(C2CC2)c1C`: the activity change, negative = inhibition is -2.16%.

These data come from PubChem BioAssay AID1259415 (National Center for Advancing Translational Sciences (NCATS), 2018).
